Measurements taken from PubChem BioAssay AID488847 (NMMLSC, 2010).
Screen size: about 330,000 compounds; about 1,900 (0.58%) were called active. For the sample, actives were picked, then their nearest neighbours and some compounds at random. Values without a mark were called inactive.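 The calls were made as follows: active = inhibition of aptamer binding above 40%, roughly 3 SD of noise, on plates passing a quality check; inactive = the rest.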

target: Beta-adrenergic receptor kinase 1 (Homo sapiens) (UniProt P25098); experiment: compounds blocking aptamer binding on GRK2 – biochemical, human GRK2, bead flow cytometry, HTS, primary screen (AID 488847); conditions: FAM-aptamer displacement from GRK2, at 10 µM, active compounds read high;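 also: median bead fluorescence of bound FAM aptamer so fluorescent compounds give negative values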
Sequence (P25098 whole entry, looked up): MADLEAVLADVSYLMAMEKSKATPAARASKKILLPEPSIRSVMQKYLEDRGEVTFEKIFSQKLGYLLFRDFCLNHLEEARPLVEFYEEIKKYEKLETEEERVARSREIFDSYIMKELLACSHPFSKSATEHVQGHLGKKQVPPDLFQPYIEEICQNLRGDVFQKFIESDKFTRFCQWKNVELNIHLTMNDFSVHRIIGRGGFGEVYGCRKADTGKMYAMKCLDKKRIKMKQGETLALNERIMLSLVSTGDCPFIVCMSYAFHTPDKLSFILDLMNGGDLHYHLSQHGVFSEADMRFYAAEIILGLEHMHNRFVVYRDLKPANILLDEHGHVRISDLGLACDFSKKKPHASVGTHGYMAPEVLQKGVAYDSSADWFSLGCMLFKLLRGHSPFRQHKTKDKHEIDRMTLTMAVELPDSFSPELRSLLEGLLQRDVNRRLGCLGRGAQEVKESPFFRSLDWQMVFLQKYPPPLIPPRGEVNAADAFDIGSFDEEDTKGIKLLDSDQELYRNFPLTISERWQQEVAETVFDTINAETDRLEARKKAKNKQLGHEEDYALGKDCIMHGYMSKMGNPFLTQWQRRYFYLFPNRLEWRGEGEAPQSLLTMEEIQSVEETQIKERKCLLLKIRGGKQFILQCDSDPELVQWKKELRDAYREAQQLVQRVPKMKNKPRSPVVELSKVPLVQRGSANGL

`CC1CCN(CC(O)COc2ccc(C(=O)c3ccccc3)cc2)CC1` (configuration not stated) and `OC(COc1ccc(Br)cc1)CN1CCCC1` (configuration not stated) are the same in inhibition of aptamer binding: 0% for the first, 0% for the second.

First: C=CCOc1ccc(/C=C/C(=O)OC(C)C(=O)Nc2ccc(NC(C)=O)cc2)cc1 (configuration not stated)
Second: CCOc1ccc(-n2c(SCC(=O)Nc3ccc(OC)cc3)nc3sc4c(c3c2=O)CCN(C)C4)cc1
The inhibition of aptamer binding of the first is higher: 1% for the first, 0% for the second.

Compared with `CN(C(=O)c1cccc([N+](=O)[O-])c1)c1ccccc1C(=O)NCc1ccccc1`, `CC1(c2cccc([N+](=O)[O-])c2)CC(C)(C)N(C(=O)c2ccccc2)c2ccccc21` (configuration not stated) is lower in inhibition of aptamer binding: 1% for the first, 0% for the second.

`COc1ccc2oc(C(=O)N(CC(C)C)C3CCS(=O)(=O)C3)c(C)c2c1` (configuration not stated) and `COc1cc(C(=O)N(Cc2ccc(N(C)C)cc2)C2CCS(=O)(=O)C2)cc(OC)c1OC` (configuration not stated) are the same in inhibition of aptamer binding: 0% for the first, 0% for the second.

`CCOC(=O)CN(C(=O)CN1CCOCC1)c1ccc(Br)cc1` and `CC(=O)c1ccc(N2CCN(C(=O)CCc3ccccc3)CC2)cc1` are the same in inhibition of aptamer binding: 0% for the first, 0% for the second.

`CC(=O)N1CCc2cc(Br)cc(S(=O)(=O)CCC(=O)Nc3c(C)n(C)n(-c4ccccc4)c3=O)c21` and `Cc1c(NC(=O)C(C)Oc2cccc(Cl)c2)c(=O)n(-c2ccccc2)n1C` (configuration not stated) are the same in inhibition of aptamer binding: 0% for the first, 0% for the second.

Going from `COc1ccccc1NC(=O)C1CCN(C(=O)c2ccc(C(C)(C)C)cc2)CC1` to `O=C(c1ccccc1)c1ccc(C(=O)N2CCN(c3ccccc3)CC2)cc1`, the inhibition of aptamer binding rises from 0% to 1%.

Compared with `O=C(CN1CCN(S(=O)(=O)c2ccc(Cl)s2)CC1)NCc1ccc(Cl)cc1`, `CCNS(=O)(=O)c1ccc(CCC(=O)N2CCN(c3cc(Cl)ccc3C)CC2)cc1` is lower in inhibition of aptamer binding: 2% for the first, 0% for the second.

`COc1ccc(NC(=O)Cn2ncn3c(cc4ccccc43)c2=O)c(OC)c1OC` and `Cc1noc(C)c1COc1ccccc1C(=O)N(C)CC(=O)Nc1cccc(F)c1` are the same in inhibition of aptamer binding: 1% for the first, 1% for the second.

`CN1CCN(c2nc3c(c(=O)[nH]c(=O)n3C)n2Cc2cccc3ccccc23)CC1` and `Cn1c(=O)[nH]c(=O)c2c1nc(N1CCN(CCO)CC1)n2CCSc1nc2ccccc2s1` are the same in inhibition of aptamer binding: 0% for the first, 0% for the second.

`Cc1ccc(NN=Nc2nc3c([nH]2)c(=O)n(C)c(=O)n3C)cc1` and `Cc1cccc(Cn2c(N3CCN(c4ccccc4)CC3)nc3c2c(=O)n(C)c(=O)n3C)c1` are the same in inhibition of aptamer binding: 0% for the first, 0% for the second.

`O=C1CCCC2=C1C(c1cccs1)CC(=O)N2c1ccc(F)cc1` (configuration not stated) and `CCOC(=O)c1cc2c(n(-c3ccc(C)cc3)c1=O)CCCC2=O` are the same in inhibition of aptamer binding: 0% for the first, 0% for the second.

First: O=C(c1ccc(F)cc1)N1CCCC(C(=O)N2CCCCC2)C1 (configuration not stated)
Second: Cc1ccc(C(=O)COC(=O)CCCC(=O)NC2CCCCC2)cc1[N+](=O)[O-]
The inhibition of aptamer binding of the first is higher: 1% for the first, 0% for the second.

`CC(C)(C)OC(=O)N/N=C/c1ccc(C(=O)O)cc1` and `COC(=O)N/N=C/c1ccc(-c2ccc(Cl)c(Cl)c2)o1` are the same in inhibition of aptamer binding: 0% for the first, 0% for the second.

Compared with `O=C1c2ccccc2C2=Nc3ccccc3SC(c3ccccc3F)C12` (configuration not stated), `CN(C(=O)CC(NC(=O)c1ccccc1)(c1ccccc1)c1ccccc1)c1ccccc1` is higher in inhibition of aptamer binding: 0% for the first, 1% for the second.

Going from `COc1ccc(C2=NN(C(=O)CSc3nc(=O)n4ccc(C)cc4n3)C(c3ccc(C)cc3)C2)cc1` (configuration not stated) to `CCOc1ccc(-n2c(SCC(=O)OC)nc3sc4c(c3c2=O)CCN(C)C4)cc1`, the inhibition of aptamer binding falls from 2% to 1%.

`COc1cc(C)ccc1OCC(=O)OCC(=O)c1ccc[nH]1` and `CCOC(=O)c1c(C)[nH]c(C)c1S(=O)(=O)NCCCc1ccco1` are the same in inhibition of aptamer binding: 0% for the first, 0% for the second.

Going from `CN1C(=O)CC(N2CCN(c3ccccn3)CC2)C1=O` (configuration not stated) to `CC(Sc1nnc(-c2ccccc2F)n1C1CC1)C(N)=O` (configuration not stated), the inhibition of aptamer binding falls from 1% to 0%.

`CC1(c2ccccc2)CC(C)(C)N(C(=O)c2cc([N+](=O)[O-])cc([N+](=O)[O-])c2)c2ccccc21` (configuration not stated) and `C[C@@H](O)c1nc2ccccc2n1N` are the same in inhibition of aptamer binding: 0% for the first, 0% for the second.

`CCCCn1c(SCC(=O)N2CCOCC2)nc2c1c(=O)n(C)c(=O)n2C` showed an inhibition of aptamer binding of 0%.

In the case of `COc1ccccc1C(=O)N(Cc1ccc(C)o1)C1CCS(=O)(=O)C1` (configuration not stated), the inhibition of aptamer binding is reported as 43% (active).
For `CC(=O)c1ccc(N2CCN(C(=O)c3ccc4nc[nH]c4c3)CC2)cc1`, the inhibition of aptamer binding was 66% (active).
In the case of `Cn1c(=O)[nH]c(=O)c2c1nc(N1CCN(C(c3ccccc3)c3ccccc3)CC1)n2CCO`, the inhibition of aptamer binding is reported as 43% (active).
With `CCOC(=O)C1=C(N)N(c2ccc(C)cc2)C2=C(C(=O)CCC2)C1c1cccs1` (configuration not stated) the inhibition of aptamer binding was 45% (active).
For `COC(=O)N/N=C/c1ccc(/C=N/NC(=O)OC)cc1`, the inhibition of aptamer binding was 87% (active).
`Cc1nnc(SCC(=O)N2c3ccccc3C(C)(c3ccc(Cl)cc3)CC2(C)C)s1` (configuration not stated) was tested, and the inhibition of aptamer binding was 72% (active).
In the case of `COc1ccccc1NC(=O)CSc1nc2sc3c(c2c(=O)n1-c1ccccc1)CCN(C)C3`, the inhibition of aptamer binding is reported as 56% (active).
For `Cn1c(=O)c2c(nc(N3CCOCC3)n2CCNC2=NCCC2)n(C)c1=O`, the inhibition of aptamer binding was 83% (active).
